The campaign covered roughly 63,000 compounds. About 1,100 (1.7%) were called active.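 The calls were made as follows: active = compounds whose percent cytotoxicity in the single-dose primary screen, scaled between solvent and toxic-drug controls, exceeds 50; inactive = the rest.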 What follows is part of a selection rich in actives, with near analogues and random picks from the rest. Entries with a potency or affinity are not part of this list.

The assay can be described thus: viability loss of HPDE-C7K cells – cell-based, fluorescence, HTS, primary screen (AID 431).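 Also: 0% = DMSO solvent wells and 100% = doxorubicin-treated wells.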 To be noted: HPDE-C7K KRASV12 cells, Alamar Blue viability, 48 h; at 10 µM; hits give high values. A general note: Alamar Blue is a resazurin reagent that responds to reducing activity.
Turning to `CCOc1ccc(N2CCCCn3c2nc2c3c(=O)[nH]c(=O)n2C)cc1`, the cytotoxicity was -9% (inactive). Take `Cc1ccc2c(c1)N(C(C)C(=O)NCCc1ccccc1)C(=O)CO2` (configuration not stated): the cytotoxicity was -4.9% (inactive). For the compound `O=C(Nc1cc(C(F)(F)F)ccc1N1CCOCC1)c1c(F)c(F)c(F)c(F)c1F`, the cytotoxicity is 69.9% (active). For `O=C(CN1C(=O)c2ccccc2C1=O)Nc1cccnc1`, the cytotoxicity is 10.7% (inactive). Turning to `CC(C)c1nc(SCC(=O)NCc2ccccc2)n[nH]1`, the cytotoxicity was -9.2% (inactive). With `O=C(CCC1CCCC1)c1c(O)c2ccccc2oc1=O`, the cytotoxicity was 18% (inactive). As for `COc1ccc(-n2nnnc2-c2cccc(OC)c2)cc1`, the cytotoxicity is 60.7% (active).

`CC1C(=O)C(C)C(c2ccc3c(c2)OCO3)NC1c1ccc2c(c1)OCO2` (configuration not stated): the cytotoxicity was 1.3% (inactive). As to `CN(C)c1ccc(CN2CCCC(O)C2)cc1` (configuration not stated), the cytotoxicity is 4.1% (inactive). The figure for `COc1cc2c(cc1OC)C(c1cc(OC)c(OC)c(OC)c1)NCC2` (configuration not stated) is 7.4% (inactive). Take `CC(=O)Nc1ccc(S(=O)(=O)N(C)c2ccc(O)cc2)cc1`: the cytotoxicity is -12.1% (inactive). Consider `COc1ccc(OC)c(Nc2cc(-c3ccccc3)nc(N)n2)c1`, for which the cytotoxicity was 57.6% (active). For `c1ccc(CNc2c3c(nc4ncnn24)CCCC3)nc1` the value was -2.6% (inactive); for `Cc1c(NC(=O)Nc2ccc(Cl)cc2)c(=O)n(-c2ccccc2)n1C`, -17% (inactive); for `Cc1cc2c(N=O)c(NO)ccc2[nH]1`, 79.2% (active).

In the case of `O=C(NCC1CCCO1)C1C2C=CC3(CN(Cc4cccs4)C(=O)C13)O2` (configuration not stated), the cytotoxicity is -19.1% (inactive). Regarding `COc1ccc(Br)cc1CNc1ccc(O)cc1`, the cytotoxicity is 50% (active). For `Cc1ccc(CCN2CC(C(=O)NCCCN3CCOCC3)CC2=O)cc1` (configuration not stated), the cytotoxicity was 2% (inactive). For `OCCN1CCN(C(c2cccs2)c2ccc3cccnc3c2O)CC1` (configuration not stated) the value was 83.8% (active).

With `COc1ccc(S(=O)(=O)NC2CCCC2)cc1Br`, the cytotoxicity is 8.9% (inactive). On to `O=S(=O)(c1cccc2cccnc12)n1cnc2ccccc21`, for which the cytotoxicity was 6.3% (inactive). With `CCN1CCc2c(C#N)c(N3CCOCC3)nc(NCc3ccccc3)c2C1`, the cytotoxicity was -1.3% (inactive).

As for `CC(=O)NC1CSCC1OC(C)=O` (configuration not stated), the cytotoxicity was -14.9% (inactive). On to `COc1ccccc1-c1nc(C#N)c(N2CCc3ccccc3C2)o1`, for which the cytotoxicity is 20.5% (inactive). Take `COc1ccc(C(=O)OCCN2CCOCC2)cc1OC`: the cytotoxicity is -1.7% (inactive). The figure for `O=C(CN1CCCC(O)C1)N1c2ccccc2Sc2ccc(C(F)(F)F)cc21` (configuration not stated) is -4% (inactive); for `CCN(CC)S(=O)(=O)c1ccc2oc(C(=O)N3CCCCCC3)c(C)c2c1` it is 7.8% (inactive). In the case of `Cc1nn(-c2ccccc2)c2nc(N)c(C#N)c(-c3ccc(F)cc3)c12`, the cytotoxicity is 10.8% (inactive). As for `Cc1onc(-c2c(F)cccc2Cl)c1C(=O)NCCc1ccc(S(N)(=O)=O)cc1`, the cytotoxicity was -7.2% (inactive). Regarding `Cc1noc(C)c1COC(=O)C1CC(O)CN1S(=O)(=O)c1ccc(Cl)cc1` (configuration not stated), the cytotoxicity was -5.6% (inactive). The figure for `Cc1nc(SCc2cccc(F)c2)[nH]c(=O)c1C#N` is -15.2% (inactive). For `CCCn1c(NC(=O)c2cccc(S(=O)(=O)N3CCCC3)c2)nc2ccccc21`, the cytotoxicity was 54% (active). Regarding `O=C(Nc1nccs1)c1nc(-c2ccccc2)n(-c2ccccc2)n1`, the cytotoxicity is 76.3% (active). Take `O=C(COn1nnc2ccc(Cl)cc21)NCc1ccccc1`: the cytotoxicity is 3.7% (inactive). For `CC1CCN(CC(O)COc2ccc(F)cc2)CC1` (configuration not stated) the value was -1.9% (inactive); for `CC1CN(S(=O)(=O)c2ccc(C(=O)Nc3nnc(-c4ccc5c(c4)CCCC5)o3)cc2)CC(C)O1` (configuration not stated), 33.7% (inactive). On to `Cn1nccc1/C=C(/C#N)S(=O)(=O)c1ccccc1`, for which the cytotoxicity was -21.9% (inactive). For the compound `c1nc(N2CCN(Cc3ccc4c(c3)OCO4)CC2)c2[nH]cnc2n1`, the cytotoxicity is -0.7% (inactive).

Turning to `Cc1ccc(C#N)c(SCc2cc3c(cc2Cl)OCO3)n1`, the cytotoxicity is 2.4% (inactive).

With `Cn1c(COc2ccccc2)nnc1SCCN1CCOCC1`, the cytotoxicity was -8.5% (inactive). In the case of `CCOC(=O)c1c(NC(=O)CSc2n[nH]c(N)n2)sc(CC)c1C`, the cytotoxicity was 0% (inactive). Consider `Cc1ccc2cc(CN(CCCO)S(=O)(=O)c3cccc4nsnc34)c(=O)[nH]c2c1C`, for which the cytotoxicity was -8.7% (inactive).

As for `O=C(Cn1c(CO)nc2ccccc21)Nc1cc(C(F)(F)F)ccc1N1CCOCC1`, the cytotoxicity is -13.4% (inactive). `Cc1cc(C)c2ccc(C)[n+]([O-])c2c1O`: the cytotoxicity is -6.5% (inactive). In the case of `CCCc1nc(SCC(=O)N2CCN(c3ccccc3)CC2)c2c(=O)n(C)c(=O)n(C)c2n1`, the cytotoxicity is 0.7% (inactive). `CCn1nnnc1SCCSc1nnnn1CC`: the cytotoxicity was 9.6% (inactive).

For the compound `Oc1ccccc1-c1cc(-c2ccc3c(c2)OCCO3)n[nH]1`, the cytotoxicity is 16.4% (inactive). As to `Cc1ccc(SC/C(O)=C(\C#N)c2nc3ccccc3n2C)cc1`, the cytotoxicity was 20.5% (inactive). `CCc1ccc(CCC(=O)Nc2sc3c(c2C#N)CCCC3)o1`: the cytotoxicity is 73.8% (active). Consider `COCCOC(=O)c1[nH]c2c(c1C)C(=O)CC(c1ccc(F)cc1)C2` (configuration not stated), for which the cytotoxicity was 5.3% (inactive). On to `COC(=O)c1ccc(OC(=O)c2ccccn2)cc1`, for which the cytotoxicity is -2% (inactive). For `COc1ccc(O)c(-c2cc(-c3cccs3)[nH]n2)c1`, the cytotoxicity was 34.1% (inactive). Regarding `Cc1ccc(-c2cc(-c3ccc(F)cc3)nc(N)c2C#N)o1`, the cytotoxicity is 4.4% (inactive). Regarding `O=C(Nc1nc2ccccc2[nH]1)c1ccc(F)cc1`, the cytotoxicity was -12% (inactive). Take `CC(C)Cn1c(Br)nc2c1c(=O)n(CCC#N)c(=O)n2C`: the cytotoxicity was -5.5% (inactive). In the case of `C(=C\CSc1nnnn1-c1ccccc1)/CSc1nnnn1-c1ccccc1`, the cytotoxicity was -12.8% (inactive). For `COc1cccc(CNc2nc3ccccc3n2CCN2CCCCC2)c1` the value was -17.7% (inactive); for `CC(=O)Nc1cc2c(cc1C(=O)C(C)C)OCCO2`, -0.7% (inactive); for `CCOC(=O)C1C(C)N=C2SCC(=O)N2C1c1cccc(Br)c1` (configuration not stated), -13% (inactive). For `COc1ccc(-c2nc(N)nc(C)c2Oc2ccccc2Br)c(O)c1` the value was 92.6% (active). Turning to `CCCCCOC(=O)c1ccc(NC(=O)c2ccco2)cc1`, the cytotoxicity is 80.3% (active). Turning to `C=CCn1c(=N)c(C(=O)OC)cc2c(=O)n3cccc(C)c3nc21`, the cytotoxicity was -26.9% (inactive).

These data come from PubChem BioAssay AID431 (Sanford-Burnham Center for Chemical Genomics, 2006).
